Lassa entry inh: qHTS for Inhibitors of binding or entry into cells for Lassa Virus. 1.2% of 300,000 active. Lassa virus pseudotype entry inhibition, cell reporter. Potency, µM (doses to about 37.9 µM), for the others: top-dose activity change, negative = inhibition, hits mostly inhibitors; calls by dose curve; tested in HEK293 cells; note: potency is the fitted concentration of half-maximal effect; nearly all actives have a fitted effect of over 50% in size
Pf growth 96h: Primary qHTS for delayed death inhibitors of the malarial parasite plastid, 96 hour incubation. P. falciparum luciferase reporter growth, 96 h. Potency, µM (top dose mostly 28.7 µM), for inactives: at the highest dose activity change, negative = inhibition, actives largely listed as inhibitors. 6.9% of 320,000 active; note: potency is the fitted concentration of half-maximal effect
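Cell-based qHTS: luciferase-tagged P. falciparum in erythrocytes (2% hematocrit, 0.05% parasitemia final) incubated with compounds for 96 hours, 37 C, 5% CO2; luciferase detection reagent then added and luminescence measured.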
Pf growth 48h: Primary qHTS for delayed death inhibitors of the malarial parasite plastid, 48 hour incubation; P. falciparum luciferase growth in erythrocytes, 48 h; Potency, µM (titrated, usually from 28.7 µM), inactives show at the highest dose activity change, negative = inhibition, most hits filed as inhibitors; 5.9% of 310,000 active; note: potency is the fitted concentration of half-maximal effect
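Compounds are pin-transferred into medium, infected erythrocytes (2% hematocrit, 0.1% parasitemia final) are added, and plates sit one parasite generation at 37 C in 5% CO2. Detection reagent is then added and luminescence measured.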
MARV entry inh: qHTS for inhibitors of binding or entry into cells for Marburg Virus; Marburg virus pseudotyped entry inhibition, cell reporter; Potency, µM (highest dose often 37.8 µM), for inactives: top-dose activity change, negative = inhibition, most hits filed as inhibitors; 1.8% of 300,000 active; calls by dose curve; tested in HEK293 cells; note: potency is the fitted concentration of half-maximal effect
HCMV antiviral: qHTS Assay for inhibitors of the human cytomegalovirus (HCMV); HFF cells, HCMV-luciferase reporter, 72 h; active compounds read low; activity change, negative = inhibition, % at 57.5 µM; 4.5% of 410,000 active; AID 1259415, 2018; in the data active = activity change below about -60%; inconclusive = no clear call, values can overlap the other calls; inactive = above about -39%
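Compounds were evaluated in HFFs infected with an HCMV luciferase reporter virus (MOI 1 PFU/cell). Luciferase in lysates collected 72 h post infection served as the replication measure.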
HCV inh: qHTS Assay for Inhibitors of Hepatitis C Virus (HCV); Huh7.5.1 HCVcc-Cre infection, luciferase reporter, 44 h; Potency, µM (doses to about 41.8 µM), for the others: at the top dose activity change, negative = inhibition, actives largely listed as inhibitors; 3.4% of 340,000 active; AID 651820, 2012; note: potency is the fitted concentration of half-maximal effect
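Cells (1,000/well) were plated 4 h before compound, then infected with HCVcc-Cre virus (~0.5 moi). After 44 h further culture, infection was read as luciferase luminescence following a 15 min substrate incubation at room temperature.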
* = called active by the depositor; ! = not active in a repeat; [ ] = dose if it differs, or a comment. Only some compounds are listed: those with a hit (about 14% of all), similar ones and a draw of the others. Unless noted, calls come from the whole dose curve; as a rule, active = well fitted inhibition curve with a large enough effect; inconclusive = small, poorly fitted or top-dose-only effect, or another doubt; inactive = no such curve, though single readings can be large or run the other way. % is set by controls: 0 for no effect and ±100 for the full control effect.

COc1ccc(C(C(=O)NCc2ccccc2)N(C(=O)c2snc(C(N)=O)c2N)c2ccccc2OC)cc1OC (stereo not drawn) was read as Lassa entry inh -21.7%, Pf growth 96h -14.7%, Pf growth 48h 10.4µM*, MARV entry inh -25.3%[46.1 µM], HCMV antiviral -74.6* and HCV inh 1.4%.
CCOC(=O)N1CCC(N(CCOC)C(=O)Nc2ccc(CC)cc2)CC1 was read as Lassa entry inh -18.8%, Pf growth 96h 7.38µM*, Pf growth 48h -26.0%, MARV entry inh 15.0%, HCMV antiviral -24.4 and HCV inh -26.9%.
Screening CCC(=O)Nc1ccc2nc(SCc3ccc(C)cc3)sc2c1 returned Lassa entry inh -26.3%[46.1 µM], MARV entry inh -16.7%[46.1 µM] and HCMV antiviral -33.3.
For Cc1cccn2c(=O)nc(SCC(=O)N3CCN(c4ccccc4)CC3)nc12 the results were Lassa entry inh -12.4%, Pf growth 96h -14.4%, Pf growth 48h -12.5%, MARV entry inh 11.9%, HCMV antiviral -3.5 and HCV inh inconclusive.
`COC(=O)C1=C(c2ccc(F)cc2OCc2ccccc2)C[C@@H]2CC[C@H]1N2C(=O)NCCO` gave Pf growth 96h inconclusive, Pf growth 48h inconclusive and HCV inh 7.4%.
Screening CCc1ccc(CN2CCCC(C(=O)c3sccc3C)C2)o1 (stereo not drawn) returned Pf growth 96h 29.2%, Pf growth 48h -4.5%, HCMV antiviral -23.2 and HCV inh -1.0%.
O=C(CSc1nc(-c2ccc(F)cc2)cc(C(F)(F)F)n1)NCCc1ccccc1 was read as Lassa entry inh 13.1%[46.1 µM], MARV entry inh 25.9%[46.1 µM] and HCMV antiviral -34.3.
`COc1ccc(N(C(=O)c2snc(C(N)=O)c2N)C(C(=O)NCC2CCCO2)c2ccc(C)o2)cc1OC` (stereo not drawn) gave Lassa entry inh 5.7%, Pf growth 96h 45.4%, Pf growth 48h 8.28µM*, MARV entry inh 14.9%[46.1 µM], HCMV antiviral 42.6 and HCV inh inconclusive.
For COc1ccc(OC)c(NC(=O)c2nnn(CC(=O)Nc3ccc4c(c3)OCO4)c2N)c1 the results were Pf growth 96h 14.9%, Pf growth 48h -8.6% and HCV inh -29.9%.
Screening CCOc1ccccc1N(C(=O)c1snc(C(N)=O)c1N)C(C(=O)NCC1CCCO1)c1ccc2ncccc2c1 (stereo not drawn) returned Lassa entry inh 16.2%[46.1 µM], Pf growth 96h inconclusive, Pf growth 48h inconclusive, MARV entry inh -16.7%[46.1 µM], HCMV antiviral -36.0 and HCV inh -1.8%.
c1ccc2c(CN3CCCCCC3)c[nH]c2c1 was read as Lassa entry inh -14.9%, Pf growth 96h -18.3%, Pf growth 48h 45.3%, MARV entry inh inconclusive, HCMV antiviral -77.2* and HCV inh -28.6%.
`C=CCNC(=O)Cc1c(OC)ccc2cc(Br)ccc12` gave Pf growth 96h 352.5%[5.75 µM], Pf growth 48h 33.4%, MARV entry inh -27.1%[46.1 µM], HCMV antiviral -32.1 and HCV inh 10µM*.
For S=C(Nc1ccccc1Cl)N(Cc1ccccc1)Cc1ccccn1 the results were Lassa entry inh -0.2%, Pf growth 96h 1.04µM*, Pf growth 48h inconclusive, MARV entry inh -7.9%[46.1 µM], HCMV antiviral inconclusive and HCV inh 10.4%.
`CC/C(=N/Nc1ccccc1C)c1cnnc(SC)n1` gave Lassa entry inh 0.4%, Pf growth 96h 2.33µM*, Pf growth 48h 4.15µM*, MARV entry inh -5.6%, HCMV antiviral 9.0 and HCV inh 15.8%.
Screening COc1cccc(CNC(=O)c2sc3nc[nH]c(=O)c3c2C)c1 returned Lassa entry inh -2.1%[46.1 µM] and HCMV antiviral -22.8.
For Cn1c(CC(=O)Nc2ccc(Cl)c(Cl)c2)n[nH]c1=S the results were Lassa entry inh -9.2%[46.1 µM], Pf growth 96h 0.0738µM*, Pf growth 48h -2.9%, MARV entry inh 0.8%[46.1 µM], HCMV antiviral 45.2 and HCV inh -1.6%.
Screening O=C(N/N=C/c1ccc2c(c1)OCO2)c1ccc2c(c1)OCCO2 returned Lassa entry inh inconclusive, Pf growth 96h 77.6%, Pf growth 48h 117.8%, MARV entry inh inconclusive, HCMV antiviral 20.7 and HCV inh 4.9%.
Screening O=C(CN1CC(c2ccccc2)CC1=O)NCc1ccc(F)cc1 (stereo not drawn) returned Lassa entry inh -3.9%, Pf growth 96h 4.15µM*, Pf growth 48h 20.6%, MARV entry inh 11.1%, HCMV antiviral 24.2 and HCV inh 0.3%[8.37 µM].
Screening Cc1ccc(N(C(=O)c2snc(C(N)=O)c2N)C(C(=O)NCC2CCCO2)c2ccc(C)o2)c(C)c1 (stereo not drawn) returned Lassa entry inh inconclusive, Pf growth 96h inconclusive, Pf growth 48h inconclusive, MARV entry inh -13.5%[46.1 µM], HCMV antiviral -7.4 and HCV inh inconclusive.
Screening CCCCC(=O)Nc1nc2c(s1)COc1ccccc1-2 returned Pf growth 96h 1.1%, Pf growth 48h 41.8% and HCV inh inconclusive.
Screening O=C(Nc1ccc(Cl)c(S(=O)(=O)N2CCOCC2)c1)c1cc2ccccc2oc1=O returned Lassa entry inh 23.9%, MARV entry inh 8.5%, HCMV antiviral 26.5 and HCV inh 16.1%.
Screening CN(C)c1ccc(C(C(=O)NCC2CCCO2)N(C(=O)c2snc(C(N)=O)c2N)c2ccc3c(c2)OCO3)cc1 (stereo not drawn) returned Lassa entry inh inconclusive, Pf growth 96h inconclusive, Pf growth 48h inconclusive, MARV entry inh -4.3%[46.1 µM], HCMV antiviral inconclusive and HCV inh -17.2%.
Screening CCOC(=O)C1(C)C=C(Nc2cccc(C)c2)C(=O)N1c1ccccc1 (stereo not drawn) returned Lassa entry inh -5.0%[46.1 µM], MARV entry inh 8.9%[46.1 µM] and HCMV antiviral 50.9.
`Clc1ccc(OCCSc2ncccn2)c(Br)c1` gave Lassa entry inh -25.4%, Pf growth 96h 8.0%, Pf growth 48h 82.7%, MARV entry inh inconclusive, HCMV antiviral 93.2 and HCV inh 11.2µM*.
CCn1c(=O)c2cc(C(=O)N3CCN(c4cccc(Cl)c4)CC3)sc2c2ccccc21 was read as Lassa entry inh 14.6%[46.1 µM], MARV entry inh inconclusive and HCMV antiviral 0.7.
O=C1CS/C(=N/N=C/c2ccccc2)N1c1ccc(O)cc1 was read as Lassa entry inh 4.4%, Pf growth 96h 1.65µM*, Pf growth 48h 14.4%, MARV entry inh 9.3%, HCMV antiviral 20.2 and HCV inh 8.1%.
For Cc1cc(Br)cc2c1N(Cc1ccccc1OC(C)C)C(=O)C2=O the results were Lassa entry inh inconclusive, MARV entry inh inconclusive and HCMV antiviral -87.6*.
Cc1cc(Cl)c2oc(C(=O)N(C)CCc3cnn(C)c3)c(C)c2c1 was read as Lassa entry inh -1.3%[46.1 µM], Pf growth 96h 10.4µM*, Pf growth 48h -1.3%, MARV entry inh inconclusive, HCMV antiviral -10.0 and HCV inh inconclusive.
Cc1ccc(CN2CCSc3ccc(C(=O)Nc4ccc(C)cc4)cc32)cc1 was read as Lassa entry inh 6.0%[46.1 µM], MARV entry inh inconclusive and HCMV antiviral 71.8.

From PubChem BioAssay
